Screening results as filed in PubChem BioAssay.
Pol beta inh – inhibitors of human DNA polymerase beta. P06746. Pol beta primer extension/strand displacement, fluorescence kinetic. Potency, µM (titrated, usually from 114 µM), without a hit: at the top dose activity change, negative = inhibition, usual class: inhibitors. hit rate 1.3% among 340,000; note: % is set by controls: 0 for no effect and ±100 for the full control effect
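Kinetic readout of DNA synthesis with strand displacement by Pol beta. Compound and 10 nM enzyme sit 15 min at room temperature; 50 nM substrate starts the reaction, read immediately and at 10 min.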
Pol eta inh-1 – DNA polymerase eta (human) inhibition; Q9Y253; hit rate 1.2% among 390,000; Potency, µM (series often up to 114 µM), without a hit: at the highest dose activity change, negative = inhibition, most hits filed as inhibitors; recombinant Pol eta, fluorescent DNA replication assay; AID 588591; note: % is set by controls: 0 for no effect and ±100 for the full control effect
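Pol eta (10 nM) was preincubated with compounds for 15 min at room temperature, after which fluorescent replication substrate (50 nM final) was added to start the reaction. Fluorescence was read kinetically at 0 and 10 min.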
GLS inhibitor – glutaminase GLS (human) inhibition | O94925 | GLS enzymatic activity, qHTS titration | Potency, µM (doses to about 45.5 µM), for the others: top-dose activity change, negative = inhibition, hits mostly inhibitors | hit rate 0.21% among 410,000; note: % is set by controls: 0 for no effect and ±100 for the full control effect
Target sequence (O94925 whole entry, looked up): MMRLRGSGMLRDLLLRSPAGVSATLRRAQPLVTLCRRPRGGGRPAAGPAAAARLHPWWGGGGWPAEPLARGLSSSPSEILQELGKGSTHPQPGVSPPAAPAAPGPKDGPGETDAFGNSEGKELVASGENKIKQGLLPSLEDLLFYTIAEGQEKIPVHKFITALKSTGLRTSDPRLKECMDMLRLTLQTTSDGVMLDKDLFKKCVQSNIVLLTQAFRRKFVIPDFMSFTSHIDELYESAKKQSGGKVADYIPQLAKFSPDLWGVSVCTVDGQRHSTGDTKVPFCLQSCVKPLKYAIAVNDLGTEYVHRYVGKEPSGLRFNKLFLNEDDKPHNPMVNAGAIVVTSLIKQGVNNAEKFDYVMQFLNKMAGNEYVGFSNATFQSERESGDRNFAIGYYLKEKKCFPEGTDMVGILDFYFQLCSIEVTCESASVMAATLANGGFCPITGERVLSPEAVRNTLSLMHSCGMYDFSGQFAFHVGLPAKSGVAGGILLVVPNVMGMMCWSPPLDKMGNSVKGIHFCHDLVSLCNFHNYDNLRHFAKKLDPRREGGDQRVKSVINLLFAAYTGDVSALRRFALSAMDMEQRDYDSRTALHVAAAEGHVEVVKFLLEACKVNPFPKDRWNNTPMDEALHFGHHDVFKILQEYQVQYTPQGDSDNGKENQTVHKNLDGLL
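Assay buffer: 45 mM KH2PO4 pH 8.2, 0.02% Tween-20. hKGA acts on L-glutamine (1 mM solution added); product glutamate is reported by an oxidase/peroxidase Amplex Red coupling, with fluorescence taken at baseline and 30 min.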
Pol kappa inh-1 – inhibitors of human DNA polymerase kappa | purified Pol kappa, fluorescent DNA synthesis assay, 10 min | Potency, µM (series often up to 107 µM), inactives show at the highest dose activity, negative = inhibition, usual class: inhibitors | hit rate 0.53% among 400,000; note: % is set by controls: 0 for no effect and ±100 for the full control effect
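Inhibition of 10 nM Pol kappa is measured by a fluorescent read-out at 0 and 10 min following addition of 50 nM substrate (final), with a 15-min room-temperature compound preincubation.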
APE1 inh – APE1 (human) endonuclease inhibition; recombinant APE1, TAMRA/BHQ-2 abasic DNA cleavage fluorescence; P27695; Potency, µM (series often up to 65.8 µM), for the others: at the top dose activity change, negative = inhibition, most hits filed as inhibitors; AID 2517; hit rate 0.35% among 350,000;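 note: plate controls were vehicle for no effect and reference inhibitor for full effect; nearly all actives have a fitted effect of over 55% in size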
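Endonuclease cleavage of a quenched abasic-site DNA duplex (50 nM) by APE1 (0.75 nM) was tracked by TAMRA dequenching. Compounds were preincubated with enzyme 15 min at room temperature; data normalized to buffer-only and DMSO wells plus NSC13755 control.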
POLI inh – inhibitors of human DNA polymerase iota; Q9UNA4; Pol iota fluorescent replication assay, 10 min; Potency, µM (top dose mostly 115 µM), for the others: at the highest dose activity, negative = inhibition, most hits filed as inhibitors; hit rate 1% among 390,000
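Fluorescent replication assay read twice, at 0 min and 10 min after adding 50 nM (final) substrate. Enzyme (10 nM) and compounds were first incubated 15 min at room temperature; enzyme-free buffer wells were negative controls.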
PGK validate – validation of Trypanosoma brucei phosphoglycerate kinase inhibitors | shares compounds with Pol kappa inh-1 | TbPGK coupled GAPDH assay, Kinase-Glo luminescence | Potency, µM (series often up to 57.5 µM), for inactives: at the highest dose activity change, negative = inhibition, usual class: inhibitors | hit rate 79% among 500 | AID 686980; note: % is set by controls: 0 for no effect and ±100 for the full control effect; nearly all actives have a fitted effect of over 65% in size
Pol iota confirm – Human Pol iota inhibitor confirmatory assay | shares compounds with Pol kappa inh-1 | Pol iota primer extension, TAMRA/BHQ fluorescence | Potency, µM, most hits filed as inhibitors | hit rate 77% among 1,500 | AID 720496
Pol kappa inh-2 – Pol kappa (human) inhibition, cherry-pick confirmation; shares compounds with Pol eta inh-1; purified Pol-kappa, fluorescent strand-displacement substrate; Potency, µM, usual class: inhibitors; hit rate 76% among 920
Pol eta inh-2 – Pol eta (human) inhibition, cherry-pick confirmation; shares compounds with Pol eta inh-1; Pol eta primer extension, TAMRA/BHQ fluorescence, 10 min; hit rate 64% among 2,600; Potency, µM, usual class: inhibitors
Starred values were filed as active, the others as inactive; ? = inconclusive; / = no result given; [ ] = dose if it differs, or a comment. Compounds with a hit are over-represented: about 2.4% of the library has one in this group of screens. Calls come from the whole dose curve; as a rule, active = well fitted curve in the direction sought with a large enough effect; inconclusive = small, poorly fitted or top-dose-only effect, or another doubt; inactive = no such curve, though single readings can be large; an effect the other way counts as inactive or inconclusive. Potency is the fitted concentration of half-maximal effect.

SMILES | Pol beta inh | Pol eta inh-1 | GLS inhibitor | Pol kappa inh-1 | APE1 inh | POLI inh | Pol iota confirm | Pol eta inh-2 | others
O=C(O)C(O)Cc1c[nH]c2ccccc12 (stereo unspecified) | -2.6% | -3.7% | 22.7% | 9.4% | 1.6% | -15.5% | / | /
O=C(O)c1cc(N2N=C(C(F)(F)F)/C(=C/C=C/c3ccco3)C2=O)ccc1Cl | 0.631µM* | -98.9% | 8.91µM* | 1.12µM* | 0.8% | 1.12µM* | 0.752* | 0.675* | PGK validate=0.58µM*;Pol kappa inh-2=0.119*
S=C(Nc1ccc(Nc2ccccc2)cc1)N1CCN(c2ncccn2)CC1 | -1.1% | -10.5% | -12.1% | -3.1% | 2.9% | 112.1% | / | /
Oc1ccc(C2Oc3cc(O)cc(O)c3CC2O)cc1 (stereo unspecified) | / | / | / | ? | -6.9% | / | / | /
CCOc1ccc(N(C)S(=O)(=O)c2ccc(C)c(C(=O)NCc3cccs3)c2)cc1 | / | -8.4% | 4.5% | -5.6% | 13.2% | -18.7% | / | /
CCOc1nc(Nc2ccc(OC)cc2)nc(OCC)n1 | 1.2% | 20µM* | 0.6% | ? | -0.5% | ? | 67* | ?
CCN(C(=O)C(C)N1C(=O)/C(=C/c2ccco2)SC1=S)C1CCS(=O)(=O)C1 (stereo unspecified) | 11.2µM* | 15.8µM* | ? | 28.2µM* | -5.9% | 22.4µM* | 42.3* | 26.9*
CCN(CC)c1ccc2c(c1)oc(=O)c1c(Cl)cc(=O)oc12 | -14.6% | 14.1µM* | 38.4% | ? | -4.3% | 14.1µM* | ? | ?
COc1ccc(Cn2c(C)nc3c(c2=O)c2nc4ccccc4nc2n3Cc2ccco2)cc1 | / | 8.91µM* | -1.8% | 35.5µM* | / | 3.16µM* | 13.4* | 30.1*
O=c1cc(Br)c(O)c(Br)cc1Br | / | 17.8µM* | -10.7% | 50.1µM* | / | 4.47µM* | ? | 60.1*
O=C(Nc1ccc(OC(F)(F)F)cc1)c1noc2c1CCCC2 | -19.6% | / | -4.0% | -8.5% | / | 34.7% | / | /
COc1ccc(OCc2nn3c(-c4ccco4)nnc3s2)cc1 | ? | ? | 11.4% | -5.9% | -11.8% | -6.8% | / | /
O=C(O)C(c1ccccc1)N1C(=O)/C(=C\c2ccc(-c3ccc(Br)cc3)o2)SC1=S (stereo unspecified) | ? | ? | ? | ? | ? | 11.2µM* | 42.3* | 26.9*
CCn1c(C)cc(C(=O)COC(=O)c2ccccc2[N+](=O)[O-])c1C | / | -19.2% | 3.5% | -4.9% | 31.0% | 3.4% | / | / | PGK validate=14.6µM*
O=C(NCCc1ccc(F)cc1)C(=O)NCC1CCCN1S(=O)(=O)c1ccccc1 (stereo unspecified) | / | -5.5% | 3.2% | -5.0% | -1.4% | 57.1% | / | /
C#CCSc1nc2sc3c(c2c(=O)n1C)CCC3 | 28.2µM* | 20µM* | -18.2% | ? | 9.47µM* | 25.1µM* | 67* | 60.1* | Pol kappa inh-2=33.6*
CC(=O)c1ccc(NC(=O)CN2C(=O)CCc3cc(S(=O)(=O)N4CCC(C)CC4)ccc32)cc1 | 35.5µM* | 25.1µM* | -25.3% | -9.7%[60.1 µM] | / | ? | 53.2* | 37.9* | Pol kappa inh-2=?
CCc1ccccc1NC(=O)Cn1nnc(C(=O)NCc2cccs2)c1N | ? | ? | 1.7% | -12.6% | -7.4% | ? | / | /
CN(C)c1ccc(N=Nc2ccc(C(=O)O)cc2)cc1 | 10µM* | 3.55µM* | 0.0% | 31.6µM* | ? | 11.2µM* | 21.2* | 4.26*
O=C1C[C@H](c2ccc(O)cc2)Oc2cc(O[C@@H]3O[C@H](CO)[C@@H](O)[C@H](O)[C@H]3O)cc(O[C@@H]3O[C@H](CO)[C@@H](O)[C@H](O)[C@H]3O)c21 | / | -6.4% | 25.9% | -0.5% | 7.4% | -4.2% | / | /
Cc1ccc(C(=O)Nc2ccc(Oc3ccc(C(=O)O)c(C(=O)O)c3)cc2)cc1C | -19.4% | ? | 14.4% | -15.1% | -3.6% | ? | / | /
Cc1[nH][nH]c(=O)c1C(c1ccc(-c2ccc(C(=O)O)cc2)o1)c1c(C)[nH][nH]c1=O | 25.1µM* | ? | -25.9% | -33.6% | ? | 4.47µM* | 59.7* | ?
CCn1c(SCC(=O)c2ccc3c(c2)Cc2ccccc2-3)nnc1-c1ccc(N)cc1 | -0.8% | -5.1% | -0.5% | 6.3% | -2.1% | 7.9% | / | /
CCCCNC(=O)c1cc2cccc([N+](=O)[O-])c2[nH]1 | 2.2% | -5.0% | -1.8% | 1.4% | 7.2% | 59.1% | / | /
COc1ccc(-c2ccc3c(c2)S(=O)(=O)c2cccc(C(=O)NCc4ccccc4Cl)c2C3=O)cc1OC | / | ? | 9.2% | -1.9% | -41.2% | 10µM* | 16.8* | 26.9*
SMILES | Pol beta inh | Pol eta inh-1 | GLS inhibitor | Pol kappa inh-1 | APE1 inh | POLI inh | Pol iota confirm | Pol eta inh-2 | others
CC1=C(C)CC(C(=O)NC2CCCC2)C(C(=O)O)C1 (stereo unspecified) | -10.7% | -8.6% | -2.4% | 13.0% | 6.0% | 1.7% | / | /
O=C(COC(=O)c1ccc(O)cc1O)Nc1ncc(Cl)cc1Cl | / | ? | 3.1% | -16.9% | -8.1% | -8.7% | / | ?
CCOc1cc(/C=N/N=C2/NC(=O)C(CC(=O)O)S2)ccc1OCc1ccc(Cl)cc1Cl (stereo unspecified) | 22.4µM* | 31.6µM* | -10.8% | ? | ? | ? | 75.2* | 75.7* | Pol kappa inh-2=75.2*
O=C(CCN1C(=O)/C(=C\c2ccco2)SC1=S)Nc1ccc(C(=O)O)c(O)c1 | 100µM* | 8.91µM* | ? | 20µM* | ? | -93.4% | 18.9* | 5.36* | Pol kappa inh-2=4.74*
COc1ccccc1OCCSc1nc(-c2ccc(C(C)(C)C)cc2)nc2cc(=O)[nH]n12 | 12.0% | ? | ? | -5.5% | / | -18.5% | / | /
COc1ccc(NC(=O)Cn2nnc(C(=O)NCc3ccccc3)c2N)c(OC)c1 | ? | 10.0% | -12.3% | 2.4%[60.1 µM] | 5.1% | ? | / | /
Cc1ccc(-c2ccc(C3C(C#N)=C(N)Oc4n[nH]c(C)c43)o2)cc1 (stereo unspecified) | -19.8% | -10.6% | 1.6% | -17.5% | ? | ? | / | /
Nc1ccc(Nc2ccccc2N)cc1 | -1.8% | -4.5% | -22.0% | 0.0% | -3.0% | 94.4% | / | /
